Screening data deposited in PubChem by National Center for Advancing Translational Sciences (NCATS).
Tau ThT inhib: tau fibrillization inhibition (ThT binding) | recombinant tau K18 P301L, heparin-induced fibrillization, ThT fluorescence | Potency, µM (doses to about 57.4 µM), inactives show top-dose activity, negative = inhibition, hits mostly inhibitors | 2.1% of 270,000 active | AID 1460; note: nearly all actives have a fitted effect of over 55% in size
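K18 P301L tau (15 uM + 0.24 uM Alexa 594-tagged), heparin 20 uM, NaOAc pH 7, 6 h 37 C; ThT 30 uM, 1 h RT, ex 450/em 510 nm.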
TRb SRC2 PPI: TRbeta-SRC2 interaction inhibition | P10828 | TRbeta-SRC2 peptide binding, fluorescence polarization; receptor liganded with 1 µM T3 | Potency, µM (top dose mostly 106 µM), without a hit: at the top dose activity change, negative = inhibition, usual class: inhibitors | 0.065% of 280,000 active | AID 1469;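 note: plate controls were bound peptide for no effect and peptide without receptor for full effect; nearly all actives have a fitted effect of over 50% in size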
Target sequence (P10828 whole entry, looked up): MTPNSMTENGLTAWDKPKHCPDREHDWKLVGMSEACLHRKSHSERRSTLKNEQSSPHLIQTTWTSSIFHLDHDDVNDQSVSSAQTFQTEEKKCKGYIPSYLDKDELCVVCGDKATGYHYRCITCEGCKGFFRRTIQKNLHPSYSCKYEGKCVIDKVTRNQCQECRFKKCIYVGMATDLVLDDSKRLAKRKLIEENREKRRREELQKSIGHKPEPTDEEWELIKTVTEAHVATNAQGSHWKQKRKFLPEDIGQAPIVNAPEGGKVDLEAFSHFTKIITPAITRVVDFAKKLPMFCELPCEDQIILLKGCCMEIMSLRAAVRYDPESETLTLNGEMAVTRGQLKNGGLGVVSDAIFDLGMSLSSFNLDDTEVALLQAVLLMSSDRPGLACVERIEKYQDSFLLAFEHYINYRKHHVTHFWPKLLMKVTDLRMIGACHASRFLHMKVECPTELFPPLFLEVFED
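Decrease in fluorescence polarization of 20 nM Texas Red SRC2 coactivator peptide flagged inhibition of its binding to 0.6 uM TRb LBD; 1 uM T3 included, incubation 5 hr, ex 555/em 632 nm.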
TR SRC2 fluor cs: counter-screen for TRb-SRC2 inhibitors: fluorescence interference; TRb/SRC2 Texas Red total fluorescence interference; Potency, µM (highest dose often 106 µM), without a hit: top-dose fluorescence change, negative = quenching; 0.29% of 280,000 active; AID 1479; active = well fitted curve in either direction with a large enough effect; inconclusive = small, poorly fitted or top-dose-only effect
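Human TRβ ligand-binding domain (0.6 uM) and Texas Red SRC2 peptide (20 nM) in Tris buffer with 1 uM T3 and 5% DMSO were incubated with pinned compound for 5 hr at ambient temperature. Total fluorescence was computed as S + 2P (555/632 nm).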
Tau fluor cs: counter-screen for tau fibril formation inhibitors. tau K18 P301L Alexa594 fluorescence, heparin fibrillization. Potency, µM (series often up to 57.7 µM), for the others: top-dose activity change, negative = decrease. 0.93% of 280,000 active; note: nearly all actives have a fitted effect of over 55% in size
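Human tau K18 P301L (15 uM unlabeled, 0.24 uM Alexa 594-labeled) in 100 mM sodium acetate pH 7 with 20 uM heparin, 6 hr at 37 C. ThT 30 uM added, 1 hr ambient; Alexa 594 FP and total fluorescence read at 555/632 nm.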
Tau FP inhib: inhibitors of human tau fibril formation | P10636 | K18 P301L tau heparin fibrillization, Alexa594 FP, 6 h | Potency, µM (highest dose often 57.7 µM), for inactives: top-dose activity, negative = inhibition, actives largely listed as inhibitors | 0.39% of 280,000 active | AID 1468; note: nearly all actives have a fitted effect of over 55% in size
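Quantitative HTS format: compounds meet 15 uM recombinant K18 P301L tau and Alexa 594-tau tracer in 100 mM sodium acetate pH 7; 20 uM heparin triggers fibrillization at 37 C over 6 hr; FP gives the signal.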
* hit, by the source's call; [ ] = remark or other dose. Most compounds without a hit are left out; they make up all but 3.1% or so of the library. Unless noted, calls come from the whole dose curve; as a rule, active = well fitted curve in the direction sought with a large enough effect; inconclusive = small, poorly fitted or top-dose-only effect, or another doubt; inactive = no such curve, though single readings can be large; an effect the other way counts as inactive or inconclusive. Unless noted, % is set by controls: 0 for no effect and ±100 for the full control effect; potency is the fitted concentration of half-maximal effect.

Results for COC(=O)C1C(O)C(C)C(O)C(C)(O)/C=C\C=C(/C)C(=O)Nc2c(C)c(OC(C)=O)c3c(c2O)C(=O)C(C)=C2OCOC(=C23)/C(C)=C/C(C)(O)C(O)C(C)C1O (configuration not stated) ?
TRb SRC2 PPI: -0.8%; TR SRC2 fluor cs: 0.6%; Tau fluor cs: 3.98µM*[quencher]; Tau FP inhib: inconclusive

What do the screens show for `CCOC(=O)CSc1nc(Nc2ccc3c(c2)OCO3)c2ccccc2n1`?
Tau ThT inhib: inconclusive; TRb SRC2 PPI: -1.5%; TR SRC2 fluor cs: -4.9%; Tau fluor cs: 12.6µM*[quencher]; Tau FP inhib: 14.1%

What do the screens show for `C=CCCCCCCCCC=O`?
TRb SRC2 PPI: -4.6%[201 µM]; TR SRC2 fluor cs: -0.7%[201 µM]

How did COc1ccc(/C=C2\CCn3c2nc2cc(C(=O)O)ccc2c3=O)cc1O do in these assays?
Tau ThT inhib: -2.9%; TRb SRC2 PPI: inconclusive; TR SRC2 fluor cs: 0.316µM*[quencher]; Tau fluor cs: -6.4%; Tau FP inhib: 7.1%

What do the screens show for `O=C(Nc1ccc2c(c1)OCCO2)c1cc2sccc2n1Cc1ccccc1`?
Tau ThT inhib: -13.2%; TRb SRC2 PPI: -0.2%; TR SRC2 fluor cs: -1.8%; Tau fluor cs: 14.1µM*[quencher]; Tau FP inhib: -6.4%

How did CCOC(=O)c1cnc2c(Cl)c(Cl)ccc2c1Nc1ccc(N(C)C)cc1 do in these assays?
Tau ThT inhib: inconclusive; TRb SRC2 PPI: 2.0%; TR SRC2 fluor cs: -5.0%; Tau fluor cs: -24.9%; Tau FP inhib: -3.2%

What do the screens show for `Cc1ccc(OCC(=O)Nc2ccc(S(=O)(=O)Nc3ncccn3)cc2)c(C(C)(C)C)c1`?
Tau ThT inhib: -9.1%; TRb SRC2 PPI: 1.5%; TR SRC2 fluor cs: -30.4%; Tau fluor cs: -12.7%; Tau FP inhib: 2.8%

Results for CC(CNC(=O)Cn1ncc2c3ccccc3n(Cc3cccc(Cl)c3)c2c1=O)c1ccccc1 (configuration not stated) ?
Tau ThT inhib: -2.7%; TRb SRC2 PPI: -0.8%; TR SRC2 fluor cs: -2.9%; Tau fluor cs: -3.8%; Tau FP inhib: -6.5%

Results for CCN1/C(=C\C(=S)Nc2ccccc2)Sc2ccccc21 ?
Tau ThT inhib: 7.94µM*; TRb SRC2 PPI: 3.5%; TR SRC2 fluor cs: -0.3%; Tau fluor cs: inconclusive; Tau FP inhib: inconclusive

What do the screens show for `CC1=NN(c2ccc(C)c(C)c2)C(=O)/C1=C\C=C\c1ccc([N+](=O)[O-])o1`?
Tau ThT inhib: 25.1µM*; TRb SRC2 PPI: 2.6%; TR SRC2 fluor cs: -19.7%; Tau fluor cs: inconclusive; Tau FP inhib: inconclusive

How did CCN(CC)c1ccc(NC(=O)COCc2cc(-c3ccc4c(c3)OCO4)on2)c(C)c1 do in these assays?
Tau ThT inhib: 2.82µM*; TRb SRC2 PPI: 1.0%; TR SRC2 fluor cs: -13.0%; Tau fluor cs: inconclusive; Tau FP inhib: 9.9%

What do the screens show for `COc1ccc(CCn2cnc3c([nH]c4ccccc43)c2=O)cc1`?
Tau ThT inhib: -17.2%; TRb SRC2 PPI: -2.2%; TR SRC2 fluor cs: 1.9%; Tau fluor cs: -13.4%; Tau FP inhib: -4.7%

Results for Cc1ccc(C)c(NC(=O)N2CC=C(c3c[nH]c4ccccc34)CC2)c1 ?
Tau ThT inhib: inconclusive; TRb SRC2 PPI: -7.7%; TR SRC2 fluor cs: -1.4%; Tau fluor cs: 25.1µM*[quencher]; Tau FP inhib: 7.3%

What do the screens show for `CC(N)(C(=O)O)c1ccc(S(=O)(=O)O)cc1` (configuration not stated)?
Tau ThT inhib: -1.8%; TRb SRC2 PPI: -0.3%; TR SRC2 fluor cs: -1.3%; Tau fluor cs: 0.4%; Tau FP inhib: 0.2%

Results for N#C/C(=C\c1ccc(Sc2ccccc2)o1)c1nc2ccccc2[nH]1 ?
Tau ThT inhib: 3.4%; TRb SRC2 PPI: 2.0%; TR SRC2 fluor cs: -11.0%; Tau fluor cs: -26.6%; Tau FP inhib: inconclusive

Results for CC1=NN(c2ccccc2)C(=O)/C1=C/c1cn(C)c2ccccc12 ?
Tau ThT inhib: 2.82µM*; TRb SRC2 PPI: 3.5%; TR SRC2 fluor cs: -0.7%; Tau fluor cs: inconclusive; Tau FP inhib: 7.9%

Results for COC(=O)N=Nc1c(O)[nH]c2ccc(Br)cc12 ?
Tau ThT inhib: inconclusive; TRb SRC2 PPI: -4.1%; TR SRC2 fluor cs: 0.4%; Tau fluor cs: -1.9%; Tau FP inhib: 4.6%
